Holding throughout (assay): NCI-60 one-dose screen, 48 h (100 = growth as untreated, 0 = no growth, -100 = all killed)
Assay [1] has as its system NCI-H226 lung. To be noted: 10 µM.
Assay [2] deals with HOP-62 NSCLC. To be noted: 10 µM.
The subject of assay [3] is NCI-H460 lung. To be noted: 10 µM.
The test system of assay [4] is A549/ATCC NSCLC. The following applies: 10 µM.
Assay [5] concerns DU-145 prostate. The following applies: 10 µM.
The subject of assay [6] is SF-268 CNS. To be noted: 10 µM.
Assay [7] relates to SF-295 CNS. The following applies: 10 µM.
In assay [8] the test system is SF-539 CNS. To be noted: 10 µM.
The subject of assay [9] is UACC-257 melanoma. The following applies: 10 µM.
Assay [10] deals with M14 melanoma. To be noted: 10 µM.
Assay [11] deals with HCT-15 colon. To be noted: 10 µM.
The subject of assay [12] is HT29 colon. The following applies: 10 µM.
For assay [13], the system named is SNB-75 CNS. To be noted: 10 µM.
Assay [14] concerns SNB-19 CNS. The following applies: 10 µM.
Assay [15] has as its system U251 CNS. To be noted: 10 µM.
The subject of assay [16] is SK-MEL-5 melanoma. To be noted: 10 µM.
The subject of assay [17] is UACC-62 melanoma. To be noted: 10 µM.
Assay [18] deals with SK-MEL-28 melanoma. To be noted: 10 µM.
Assay [19] has as its system SK-MEL-2 melanoma. To be noted: 10 µM.
Assay [20] has as its system HL-60(TB) leukemia. To be noted: 10 µM unless noted.

We go through 8 molecules from PubChem BioAssay (NCI).

Each structure is given as a SMILES string. The panel holds about 83,000 compounds, 20% with a hit somewhere; the sample as a whole holds those more often.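 Growth was measured after 48 h exposure to one concentration of compound in 96-well plates. Values under 10 count as active.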 Unmarked numbers belong to inactive results. The source made the active and inactive calls.

Take `CCC[Se]C(=O)c1ccc(C(=O)[Se]CCC)s1`: the growth in assay [1] was -50.9% (active); in assay [2], -77.7% (active); in [3], -11.9% (active); in assay [4], -46.2% (active); in [5], 9.92% (active); in assay [6], 3.6% (active). Moreover, the growth in assay [7] is -85.7% (active); in assay [8] it was -84.7% (active); in [9] it was -53.7% (active); in assay [10], -63.4% (active); in [11] it was -71% (active); in assay [12] it was -58.5% (active). Further, the growth in assay [13] was -31.2% (active); in assay [14], -86.5% (active); in assay [15], -60.4% (active); in [16], -76.3% (active); in assay [17], -64.9% (active); in assay [18], -62.9% (active). The growth in assay [19] was -24.1% (active).
With `COc1ccc(OC)c(/C=C/C(=O)c2nc3ccccc3n2Cc2ccc(F)cc2)c1`, the growth in [1] is -42.4% (active); in [2] it was -40.4% (active); in [3] it was -30.9% (active); in [4], 8.34% (active); in assay [5] it was 4.91% (active); in assay [6], 14.8%. Besides, the growth in assay [7] is -21.3% (active); in assay [8] it was -80.4% (active); in assay [9], 15.3%; in assay [10], -7.79% (active); in assay [11] it was -61.8% (active); in assay [12], -44.7% (active). For the same molecule, the growth in [13] is 15.4%; in [14], -38.9% (active); in assay [15], -74% (active); in assay [16] it was -21.1% (active); in assay [17], -57.6% (active); in [18] it was -53% (active). The growth was -28.2% (active) in assay [19] and -11.3% (active) in assay [20].
With `CC12OOC(C)(OO1)C2CCC(=O)NCCCNc1ccnc2cc(Cl)ccc12` (centres undefined), the growth in [1] was 94%; in assay [2], 95.1%; in [3], 88.6%; in assay [4], 87.8%; in [5], -74.4% (active); in assay [6] it was 101%. The growth in [7] is 102%; in assay [8] it was 52.9%; in assay [9] it was 96.2%; in assay [10], 86%; in assay [11], -45.1% (active); in [12], 35%. In addition, the growth is 103% in assay [13]; 94.1% in assay [14]; 101% in assay [15]; 86.4% in [16]; 87.2% in [17]; 72% in assay [18]. In addition, the growth in assay [19] was 100%; in assay [20], 96.6%.
As for `CC12CCC3(CCC(=O)NCCCNc4ccnc5cc(Cl)ccc45)[C@@](C)(OO[C@]3(C)O1)O2`, the growth in [1] was 0.706% (active); in assay [2], -6.39% (active); in [3] it was 7.06% (active); in assay [4], 25.3%; in assay [5], 38.2%; in [6], 5.01% (active). Besides, the growth in [7] was -1.94% (active); in [8], -65.6% (active); in assay [9] it was 51.1%; in assay [10], -2.43% (active); in assay [11], 6.51% (active); in assay [12], 10.7%. Further, the growth in assay [13] was -4.41% (active); in assay [14], 7.99% (active); in assay [15], -28.8% (active); in assay [16] it was 14.2%; in assay [17], 11.1%; in assay [18], 33.4%. The growth in assay [19] is 23.3%; in [20], 14.9%.
`COc1ccc2cc([C@H](C)C(=O)[Se]CCC#N)ccc2c1`: the growth is -49.9% (active) in [1]; -81.2% (active) in [2]; -27.2% (active) in assay [3]; -64.9% (active) in assay [4]; -76.4% (active) in [5]; -45.8% (active) in assay [6]. The growth is -70.3% (active) in assay [7]; -67.3% (active) in [8]; -76.9% (active) in assay [9]; -63.9% (active) in assay [10]; -31.7% (active) in [11]; -49.3% (active) in assay [12]. For the same molecule, the growth was -46.8% (active) in assay [13]; -68.7% (active) in [14]; -95.3% (active) in assay [15]; -70.4% (active) in assay [16]; -67.7% (active) in assay [17]; -37.9% (active) in assay [18]. Also, the growth was -42.1% (active) in assay [19] and -42.5% (active) in [20].
In the case of `O=C(/C=C/c1ccc(Cl)cc1Cl)c1nc2ccccc2n1Cc1ccc(Br)cc1`, the growth is 55.7% in assay [1]; 94.8% in assay [2]; 78.1% in [3]; 86.5% in assay [4]; 83.9% in assay [5]; 81% in assay [6]. Also, the growth was 79.4% in [7]; 84% in [8]; 84.4% in assay [9]; 78.4% in assay [10]; 46.6% in assay [11]; 53.9% in [12]. The growth in [13] was 50.4%; in assay [14], 74.8%; in assay [15], 45%; in assay [16], 85%; in [17], 60.7%; in assay [18] it was 89.5%. Moreover, the growth was 97.2% in [19] and 60% in [20].
On to `C=CCN=C([Se])NC(=O)c1ccc2c(c1)OCO2`, for which the growth was 119% in assay [1]; 26.9% in [2]; 18.3% in assay [3]; 40.4% in [4]; 101% in assay [5]; 110% in assay [6]. In addition, the growth was 13.7% in [7]; 67.3% in assay [8]; 102% in assay [9]; 86.8% in assay [10]; 97.1% in [11]; 96% in assay [12]. Also, the growth in [13] was 26%; in assay [14], 39.2%; in assay [15], 36.2%; in assay [16], 90.8%; in assay [17], 97.9%; in [18], 111%. Besides, the results for the growth in assay [19] and in [20] were 143% and 106%, respectively.
Consider `CC[C@]12C=CCN3CC[C@@]4(c5ccc(OC)cc5N(C)[C@H]4[C@@](O)(C(=O)OC)[C@@H]1OC(=O)CCC[P+](c1ccc(C)cc1)(c1ccc(C)cc1)c1ccc(C)cc1)[C@@H]32`, for which the growth in [1] was -77.4% (active); in assay [2], -81.6% (active); in [3], -85.2% (active); in [4], -90.3% (active); in [5], -78.5% (active); in assay [6], -46.3% (active). In addition, the growth was -89.1% (active) in assay [7]; -96.6% (active) in [8]; -92.7% (active) in [9]; -85.3% (active) in assay [10]; -91% (active) in [11]; -80.7% (active) in assay [12]. Further, the growth in assay [13] is -61.2% (active); in assay [14], -97.3% (active); in [15], -91.2% (active); in assay [16] it was -99.4% (active); in assay [17], -96.8% (active); in [18], -96.6% (active). For the same molecule, the results for the growth in assay [19] and in [20] were -85.4% (active) and -47.5% (active), respectively.
